Data as given in PubChem BioAssay (NCI).
“And” between values parts separate entries of the source, which are not always exact repeats. Equal values may be shown once. This is part of a sample that, as a whole, favours compounds with a hit. Of some 83,000 tested, about 20% had one in any assay.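 96-well plates, one dose, 48 hours. Percent growth reported; active if below 10.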 The source made the active and inactive calls.

Assays:
Assay in all cases: NCI-60 one-dose screen, 48 h (100 = growth as untreated, 0 = no growth, -100 = all killed)
Details in all cases: 10 µM unless noted
SK-MEL-2 melanoma = system: SK-MEL-2 melanoma
EKVX NSCLC = system: EKVX NSCLC
SN12C renal = system: SN12C renal
UO-31 renal = system: UO-31 renal
TK-10 renal = system: TK-10 renal
ACHN renal = system: ACHN renal
CAKI-1 renal = system: CAKI-1 renal
A498 renal = system: A498 renal
HL-60(TB) leukemia = system: HL-60(TB) leukemia
CCRF-CEM leukemia = system: CCRF-CEM leukemia
MOLT-4 leukemia = system: MOLT-4 leukemia
SR leukemia = system: SR leukemia
RPMI-8226 leukemia = system: RPMI-8226 leukemia
OVCAR-8 ovarian = system: OVCAR-8 ovarian
OVCAR-4 ovarian = system: OVCAR-4 ovarian
SK-OV-3 ovarian = system: SK-OV-3 ovarian
IGROV1 ovarian = system: IGROV1 ovarian
OVCAR-3 ovarian = system: OVCAR-3 ovarian
OVCAR-5 ovarian = system: OVCAR-5 ovarian
HS 578T breast = system: HS 578T breast

Structure (SMILES)	growth (SK-MEL-2 melanoma)	growth (EKVX NSCLC)	growth (SN12C renal)	growth (UO-31 renal)	growth (TK-10 renal)	growth (ACHN renal)	growth (CAKI-1 renal)	growth (A498 renal)	growth (HL-60(TB) leukemia)	growth (CCRF-CEM leukemia)	growth (MOLT-4 leukemia)	growth (SR leukemia)	growth (RPMI-8226 leukemia)	growth (OVCAR-8 ovarian)	growth (OVCAR-4 ovarian)	growth (SK-OV-3 ovarian)	growth (IGROV1 ovarian)	growth (OVCAR-3 ovarian)	growth (OVCAR-5 ovarian)	growth (HS 578T breast)
COc1cc2c(cc1OC)[C@@H]1C(=O)c3ccc4c(c3O[C@@H]1CO2)C[C@H](C(C)C)O4	91% (inactive)	26.7% (inactive)	86.9% (inactive)	46.1% (inactive)	70.3% (inactive)	59.3% (inactive)	45.1% (inactive)	86.8% (inactive)	19% (inactive)	42.6% (inactive)	37% (inactive)	9.36% (active)	-9.79% (active)	54.7% (inactive)	42.3% (inactive)	75.9% (inactive)	81.6% (inactive)	83.1% (inactive)		
O=NN1CCCCC1	105% (inactive)	126% (inactive)	98.7% (inactive)	98.8% (inactive)	110% (inactive)	101% (inactive)	107% (inactive)	88.1% (inactive)	110% (inactive)	104% (inactive)	115% (inactive)	106% (inactive)	114% (inactive)	111% (inactive)	110% (inactive)		116% (inactive)	112% (inactive)	104% (inactive)	
C/C(=N/OC(=O)N(C)C)c1ccc(Cl)c(Cl)c1	111% (inactive)	123% (inactive)	95% (inactive)	94.7% (inactive)	101% (inactive)	112% (inactive)	102% (inactive)	99.6% (inactive)	112% (inactive)	98.2% (inactive)	86.3% (inactive)	74.5% (inactive)	89% (inactive)		119% (inactive)	116% (inactive)	105% (inactive)	113% (inactive)	100% (inactive)	116% (inactive)
CC(=O)OC1CC2(O)C(CCC3(C)C(c4ccc(=O)oc4)CCC32O)C2(C)CCC(OC3OC(CO)C(O)C(O)C3O)C=C12 (configuration not stated)	-23.2% (active)	-89.1% (active)	-6.05% (active)	-80.8% (active)	-92.3% (active)	-79.8% (active)	-93.5% (active)	-33.8% (active)	-46.1% (active)	-25.1% (active)	-19.6% (active)	-15.3% (active)	-23.3% (active)	-55.6% (active)	-64.4% (active)	-13.9% (active)	-26.5% (active)	-100% (active)		-11.3% (active)
O=C1C=C(N2CC2)c2ccccc2C1=O	90.7% (inactive)	114% (inactive)	51.2% (inactive)	53.9% (inactive)	118% (inactive)	21% (inactive)	32.3% (inactive)	102% (inactive)	8.35% (active)	-11.5% (active)	5.2% (active)	0.0144% (active)	40.5% (inactive)	73.2% (inactive)	96.1% (inactive)	76% (inactive)	70.7% (inactive)	83.3% (inactive)		107% (inactive)
C[C@]12CCc3sc(Nc4ccc(F)cc4)nc3C1=CC[C@@H]1[C@@H]2CC[C@]2(C)C(=O)CC[C@@H]12	76.8% (inactive)	78.3% (inactive)	73.8% (inactive)	59.8% (inactive)	94.4% (inactive)	77.9% (inactive)	68% (inactive)	75.7% (inactive)	49.8% (inactive)	14% (inactive)	15.8% (inactive)	19.5% (inactive)	2.21% (active)	68.4% (inactive)	76.8% (inactive)		75.2% (inactive)	24.1% (inactive)	100% (inactive)	55.3% (inactive)
O=P(O)(Nc1ccccc1)Nc1ccccc1	134% (inactive)	80.6% (inactive)	99.9% (inactive)	81.7% (inactive)	106% (inactive)	95.9% (inactive)	77.2% (inactive)	89.3% (inactive)	74% (inactive)	99.3% (inactive)	43.6% (inactive)	104% (inactive)	91.8% (inactive)	103% (inactive)	99.9% (inactive)	110% (inactive)	90.6% (inactive)	94.4% (inactive)		94.5% (inactive)
C/C(=C\c1ccn(-c2ccc(N)cc2F)n1)[C@@H]1C[C@@H]2O[C@]2(C)CCC[C@H](C)[C@H](O)[C@@H](C)C(=O)C(C)(C)[C@@H](O)CC(=O)O1	13.5% (inactive)	46.7% (inactive)	29.3% (inactive)	29.1% (inactive)	48.3% (inactive)	38.9% (inactive)	41.4% (inactive)	0.324% (active)	3.32% (active)	12.9% (inactive)	10.6% (inactive)	13.8% (inactive)	7.57% (active)	18.7% (inactive)	61.1% (inactive)		34.8% (inactive)	-4.43% (active)	23.5% (inactive)	-1.48% (active)
CCOC(=O)P(=O)(OCC)OCC	113% (inactive)	124% (inactive)	101% (inactive)	92.3% (inactive)	107% (inactive)	105% (inactive)	119% (inactive)	102% (inactive)	113% (inactive)	118% (inactive)	100% (inactive)	92.5% (inactive)	112% (inactive)	101% (inactive)		98.3% (inactive)	89.5% (inactive)	113% (inactive)	112% (inactive)	
N[C@@H](CCC(=O)CCl)C(=O)O	87.6% [20 µM] (inactive)	101% [20 µM] (inactive)	89% [20 µM] (inactive)	91% [20 µM] (inactive)	101% [20 µM] (inactive)	97.9% [20 µM] (inactive)	97% [20 µM] (inactive)	110% [20 µM] (inactive)	101% [20 µM] (inactive)	97.6% [20 µM] (inactive)	99.9% [20 µM] (inactive)	71.3% [20 µM] (inactive)			112% [20 µM] (inactive)	108% [20 µM] (inactive)	99.5% [20 µM] (inactive)	110% [20 µM] (inactive)	98% [20 µM] (inactive)	109% [20 µM] (inactive)
CN(C)c1ccc([N+](=O)[O-])c([N+](=O)[O-])c1	90% (inactive) and 103% (inactive)	96% (inactive) and 96.2% (inactive)	105% (inactive) and 97.7% (inactive)	117% (inactive) and 84.7% (inactive)	135% (inactive) and 114% (inactive)	98.1% (inactive) and 106% (inactive)	-35% (active) and 87.6% (inactive)	109% (inactive)	66.7% (inactive) and 88.1% (inactive)	80.9% (inactive) and 94.2% (inactive)	107% (inactive) and 100% (inactive)	78.3% (inactive)			101% (inactive)	108% (inactive) and 112% (inactive)	112% (inactive) and 107% (inactive)	119% (inactive) and 125% (inactive)	113% (inactive) and 101% (inactive)	
O=C(CBr)OCCOC(=O)CBr	103% (inactive)	101% (inactive)	58% (inactive)	-92.4% (active)	130% (inactive)	83% (inactive)	33.5% (inactive)	150% (inactive)	42.4% (inactive)	-15.5% (active)	64.1% (inactive)	8.37% (active)		93.7% (inactive)	38.3% (inactive)	133% (inactive)	-45.8% (active)	87.5% (inactive)		3.4% (active)
CC/C(Cc1ccccc1)=C(\c1ccc(OCCN2CCCC2)cc1)c1ccc(OC(=O)NCc2ccccc2)cc1	95.2% (inactive)	66.9% (inactive)	54.2% (inactive)	33.8% (inactive)	84.7% (inactive)	63% (inactive)	87.8% (inactive)	74.1% (inactive)	-1.94% (active)		11.7% (inactive)	-28.2% (active)	-6.25% (active)	62.2% (inactive)	59.9% (inactive)	91.9% (inactive)	40% (inactive)	78.4% (inactive)	75.9% (inactive)	69.5% (inactive)
N#CC(C#N)=Cc1cccc(F)c1	112% (inactive)	102% (inactive)	101% (inactive)	95.9% (inactive)	104% (inactive)	106% (inactive)	99.6% (inactive)	102% (inactive)	97.2% (inactive)	101% (inactive)	97.9% (inactive)		103% (inactive)	107% (inactive)	110% (inactive)	105% (inactive)	112% (inactive)	109% (inactive)	98.4% (inactive)	101% (inactive)
C[C@]12CC[C@H](O)C[C@@H]1CC[C@@H]1[C@@H]2CC[C@]2(C)OC(=O)CC[C@@H]12	108% (inactive)	89% (inactive)	96.8% (inactive)	83.1% (inactive)	97.5% (inactive)	107% (inactive)	92.8% (inactive)	109% (inactive)	94.4% (inactive)		113% (inactive)	125% (inactive)	102% (inactive)	85.6% (inactive)	104% (inactive)	85% (inactive)	93.1% (inactive)	99% (inactive)	93.7% (inactive)	
